Data taken from PubChem BioAssay AID488837 (National Center for Advancing Translational Sciences (NCATS), 2010).
Among all 330,000 compounds or so, about 20 (0.006%) were called active. About 1% were inconclusive and are not listed. Calls follow the shape of the dose curve; as a rule, active = well fitted inhibition curve with a large enough effect; inconclusive = small, poorly fitted or top-dose-only effect, or effect the other way; inactive = flat fitted curve, though single readings scatter. Many of the other results were omitted from the sample, so actives are more common in it than they were.

target: Protein phosphatase EYA2 (Homo sapiens) (UniProt O00167); test: qHTS Assay for Inhibitors of the Phosphatase Activity of Eya2; conditions: recombinant Eya2, OMFP fluorescence dephosphorylation (OMFP is methylfluorescein phosphate); series mostly up to 76.9 µM; activity, negative = inhibition: at the top concentration
Sequence (O00167 whole entry, looked up, the tested form may be a part): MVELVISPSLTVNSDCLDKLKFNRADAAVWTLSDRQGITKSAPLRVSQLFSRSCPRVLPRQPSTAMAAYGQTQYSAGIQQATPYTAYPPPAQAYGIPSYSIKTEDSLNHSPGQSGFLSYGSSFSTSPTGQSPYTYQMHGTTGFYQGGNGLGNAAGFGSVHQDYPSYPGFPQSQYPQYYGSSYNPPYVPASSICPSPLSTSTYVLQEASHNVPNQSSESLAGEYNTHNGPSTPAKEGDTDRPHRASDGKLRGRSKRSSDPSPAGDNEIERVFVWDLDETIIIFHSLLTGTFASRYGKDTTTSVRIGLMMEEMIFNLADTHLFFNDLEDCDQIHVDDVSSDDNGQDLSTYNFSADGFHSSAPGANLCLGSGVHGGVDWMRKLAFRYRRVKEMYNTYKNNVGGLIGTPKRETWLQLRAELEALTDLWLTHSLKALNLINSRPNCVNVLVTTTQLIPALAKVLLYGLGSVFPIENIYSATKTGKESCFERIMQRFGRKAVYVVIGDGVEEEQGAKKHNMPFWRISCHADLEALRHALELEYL
Text: The Eya family of proteins are essential co-activators of the Six1 transcription factor. Six1 is a developmental gene that is abnormally re-expressed in a large percentage of breast cancers. This over-expression plays a causal role in the initiation and metastatic development of breast cancers. The Eya family of proteins was also found to contain a unique HAD phosphatase domain with protein tyrosine phosphatase activity which can potentially play a role in Six1-mediated breast tumorigenesis. […] We have developed and optimized a 1536 well fluorescence-based HTS assay targeting the phosphatase activity of Eya2. Inhibitors found against Eya2 could serve as potential therapeutic tools to inhibit Six1-mediated breast tumorigenesis and to increase the efficiency of radiation and certain chemo therapy. These inhibitors could also be used as chemical probes to study the function of Eya2's phosphatase activity and its role in Six1-mediated breast tumorigenesis.
The Eya2 enzyme was kindly provided by the laboratory of Dr. Rui Zhao. The 3-O-methyl-fluorescein phosphate (OMFP) substrate and all buffer reagents were purchased from Sigma Aldrich. qHTS Assay Setup: 1. Buffer- 50 mM HEPES pH 7.5, 50 mM NaCl, 5 uM MgCl2, 0.05% BSA, 1 mM DTT. 2. OMFP Stock- 10 mM solution prepared in 100% DMSO and stored in single use aliquots at -20C. Assay Procedure- 1. Dispense 1.5 ul per well of Eya2 at 0.2 uM in black medium binding 1536 well Greiner plate 2. Transfer 23 nl of compound and control compound (EGTA) to plate 3. Incubate at ambient for 10 minutes 4. Dispense 1.5 ul per well of OMFP at 50 uM 5. Incubate at ambient for 10 minutes 6. Read on ViewLux using Excitation = 485 nm, Emission = 525 nm
% is scaled to controls: 0 for no effect and ±100 for the full control effect.

activity, negative = inhibition, inactive:
CCN(CC(=O)NC1CCS(=O)(=O)C1)S(=O)(=O)c1ccccc1 (stereo not given) -0.424%, Cc1ccc2nc(NC(=O)CSc3nc(=O)n(CCCN(C)C)c4c3CCC4)sc2c1 3.73%, N/C(=N\OS(=O)(=O)c1cccc([N+](=O)[O-])c1)c1ccncc1 6.35%, c1cc(-n2cnnn2)ccc1NC1=NCCC1 21.4%, CCOc1ccc(Br)cc1S(=O)(=O)Nc1ccc(S(=O)(=O)Nc2cc(C)on2)cc1 -19.4%, CN(CC(=O)Nc1c(Cl)cccc1Cl)C(=O)CC1OC(=O)c2ccccc21 (stereo not given) 3.23%, CC1=CC2=NC(=O)CC(C)(C(=O)N(CC(=O)NC(C)(C)C)Cc3ccccc3)N2C=C1 (stereo not given) 13.6%, CC(C)c1nnc(NC(=O)C2CC(=O)N(CCc3ccc(F)cc3)C2)s1 (stereo not given) 1.05%, COc1ccc(-c2nc(CS(=O)(=O)CC(=O)NCc3cccc(Br)c3)c(C)o2)cc1 17.1%, CN(C)S(=O)(=O)c1ccc(N2CCCC2)c(C(=O)NCc2ccccc2)c1 15.5%, Cc1cc(C)c(C)c(S(=O)(=O)N[C@@H](C)C(=O)OC(C)C(=O)NC(N)=O)c1C (stereo not given in full) 11.7%, CCN(CC)C(=O)Oc1ccc(Br)cc1C(=O)Nc1ccc(F)c(Cl)c1 6.75%, C[C@@H](CN1CCC[C@H]1CN1C(N)=NC[C@@H]1Cc1ccccc1)N1C[C@@H](Cc2ccccc2)N(CCCC2CCCC2)C1=N -6.56%, Cc1noc(NS(=O)(=O)c2ccc(NC(=O)c3oc4ccc(F)cc4c3C)cc2)c1C 3.85%, O=C(C[C@H]1C/C=C\C[C@@H](NC(=O)OCC2c3ccccc3-c3ccccc32)C(=O)O[C@@H](c2ccccc2)CNC1=O)N[C@H](CO)Cc1ccccc1 -18.4%, COc1cc(NC(=O)c2ccccc2NS(=O)(=O)c2ccc(Cl)s2)cc(OC)c1 2%, Cc1ccc(CC2C(=O)N(c3ccc(F)cc3)C(=O)C2C)cc1 (stereo not given) 6.36%, COc1ccc(COC(=O)c2ccc(Cl)c(S(=O)(=O)N3CCOCC3)c2)cc1F -8.01%, Cc1ccc(S(=O)(=O)N(C)C)cc1NC(=O)c1ccccc1Br 16.7%, CCCCc1ccc(NC(=S)N2CCCC(CO)C2)cc1 (stereo not given) 3.85%, O=C(NC(Cc1c[nH]c2ccccc12)C(=O)O)/C(=C/c1ccco1)NC(=O)c1ccccc1 (stereo not given) 12.3%, CCN(CC)P(=O)(C(NC(=O)OC)C(F)(F)C(F)(F)C(F)(F)C(F)F)N(CC)CC (stereo not given) -3.75% [at 15.4 µM], N#CCC(=O)NC(=O)NCC1CC1 0.0591%, COc1ccc(C(=O)CCc2ccccc2O)c(OC)c1 -1.09%, CCCc1nc(SCC(=O)Nc2ccccc2OC)c2c(=O)n(C)c(=O)n(C)c2n1 12.4%, CCC(CC)C(=O)Nc1ccc(S(=O)(=O)Nc2nccs2)cc1 -10.9%, NC(=O)Cn1nc([N+](=O)[O-])nc1Oc1ccc(Br)cc1 -14.5%, CSc1cccc(NC(=O)CN2C(=O)COc3ccc(S(=O)(=O)N4CCOCC4)cc32)c1 -9.82%, CSc1ccc(Cl)c(C(=O)OCC(=O)N2CCNC2=O)c1 -9.57%, O=C1COc2ccc(C(=O)COC(=O)C3CC(O)CN3S(=O)(=O)c3ccc(Cl)cc3)cc2N1 (stereo not given) 5.76%, COC(=O)[C@H](Cc1ccccc1)NC(=O)[C@@H]1C[C@H]1[C@@H](NC(=O)OCc1ccccc1)c1ccccc1 -3.24%, COC(=O)[C@]1(Cc2ccccc2)N[C@H](CN(C)S(=O)(=O)c2ccc(OC(F)(F)F)cc2)[C@@H]2C(=O)N(Cc3ccccc3)C(=O)[C@@H]21 1.09%, Cc1ccccc1-n1nnnc1SCCCC(=O)c1ccc(F)cc1 2.34%, O=C(CN(C(=O)c1csnn1)c1cccc(F)c1)NCc1ccc(F)cc1 -3.74%, O=C(Nc1cc(S(=O)(=O)N2CCOCC2)ccc1OCC(F)(F)F)c1ccc(N2CCCC2=O)cc1 -23.5%, NS(=O)(=O)c1ccc(CCNS(=O)(=O)c2cccc3cccnc23)cc1 8.75%, Cc1cccc(C)c1NC(=O)C1CCCN1C(=O)OC(C)(C)C (stereo not given) -28.3%, O=C(O)c1cc(S(=O)(=O)Nc2ccc3cn[nH]c3c2)ccc1Br -15.2%, CCc1cc(C(=O)OC)c(NC(=O)CC2Sc3ccc(C(F)(F)F)cc3NC2=O)s1 (stereo not given) 17.3%, COc1ccc(NC(=O)C/C(C)=N/NC(=O)c2cnccn2)cc1Cl 3.03%, CCc1noc(C)c1C(=O)N1CCCSC1=Nc1ccccc1OC -2.86%, Cc1ccc(NS(=O)(=O)c2ccc3c(c2)NC(=O)CO3)cc1 8.25%, CN(C(=O)CSc1nnc(-c2n[nH]c3ccccc23)o1)c1ccccc1 -8.32%, COC(=O)C1CCCCN1C(=O)c1ccc(OC2CCN(C(C)=O)CC2)c(OC)c1 (stereo not given) -0.803%, CCCCn1c(N)c(N(CC(C)C)C(=O)c2ccc(Br)o2)c(=O)[nH]c1=O -5.18%, CCC1Sc2ccc(S(=O)(=O)CCC(=O)NCc3cccs3)cc2NC1=O (stereo not given) 3.37%, CC1(C)CC(O)C(CCC(O)c2ccccc2)C(C)(C)N1 (stereo not given) 5.53%, Nc1ncnc2c1c(I)cn2[C@@H]1C[C@H](N)[C@@H](O)[C@H]1O -3.77%, CC(C)C(NC(=O)c1c(F)cccc1F)C(=O)NNC(=O)c1ccccc1 (stereo not given) -29.1%, COc1ccc(S(=O)(=O)N2CCCC(C(=O)NCCCn3ccnc3)C2)cc1OC (stereo not given) 10%
